Where “and” joins values, the source holds several entries; their conditions need not be identical. Equal values may be shown once. Among all 5,500 compounds or so, about 2,000 (36%) were called active. Roughly 18% stayed inconclusive and do not appear here. No stated cut-off is given here; in the data, active means normalized growth mostly below about 0.91 (no sharp cut-off); inconclusive means no clear call, values can overlap the other calls; inactive means mostly above about 0.92. The list shows a part of the results.
Experiment: chemical genetic growth profiling, strain panel (AID 1159580);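 further: tested at 20 µM; growth read once vehicle control cultures reached saturation at 30 °C; 1 = growth at the plate median or of vehicle wells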
Conditions: S. cerevisiae deletion strains, growth OD

Measured: normalized growth

NC1(C(=O)O)CC1
inactive: locus YAL013W, strain DEP1, stronger effect = lower value 1 | locus YAL021C, strain ccr4, stronger effect = lower value 1.04 | locus YAL026C, strain drs2, stronger effect = lower value 1.04 | locus YAL030W, strain snc1, stronger effect = lower value 1.02 | locus YAL040C, strain CLN3, stronger effect = lower value 0.98 | locus YBL061C, strain skt5, stronger effect = lower value 1.04 | locus YBR009C, strain hhf1, stronger effect = lower value 1.02 | locus YBR021W, strain FUR4, stronger effect = lower value 1.01 | locus YBR023C, strain chs3, stronger effect = lower value 1.03 | locus YBR171W, strain sec66, stronger effect = lower value 1.04 | locus YBR229C, strain ROT2, stronger effect = lower value 1.01 | locus YBR231C, strain swc5, stronger effect = lower value 1.02 | locus YBR279W, strain paf1, stronger effect = lower value 1.02 | locus YCL011C, strain gbp2, stronger effect = lower value 1.02 | locus YCL016C, strain dcc1, stronger effect = lower value 1.04 | locus YCL029C, strain bik1, stronger effect = lower value 1.02 | locus YCL061C, strain MRC1, stronger effect = lower value 1.02 | locus YCL069W, strain vba3, stronger effect = lower value 1.02 | locus YCR088W, strain abp1, stronger effect = lower value 1.02 | locus YDL005C, strain med2, stronger effect = lower value 1.03 | locus YDL035C, strain GPR1, stronger effect = lower value 1.03 | locus YDL040C, strain nat1, stronger effect = lower value 1.02 | locus YDL074C, strain BRE1, stronger effect = lower value 1.01 | locus YDL101C, strain DUN1, stronger effect = lower value 1.01 | locus YDL134C, strain PPH21, stronger effect = lower value 1.01 | locus YDL185W, strain tfp1, stronger effect = lower value 1.03 | locus YDL192W, strain arf1, stronger effect = lower value 1.02 | locus YDR001C, strain nth1, stronger effect = lower value 1.02 | locus YDR069C, strain doa4, stronger effect = lower value 1.04 | locus YDR101C, strain arx1, stronger effect = lower value 1 | locus YDR137W, strain rgp1, stronger effect = lower value 1.06 | locus YDR150W, strain NUM1, stronger effect = lower value 1.01 | locus YDR159W, strain sac3, stronger effect = lower value 1.02 | locus YDR162C, strain NBP2, stronger effect = lower value 1.03 | locus YDR195W, strain ref2 1.02 | locus YDR297W, strain sur2, stronger effect = lower value 1.03 | locus YDR318W, strain mcm21, stronger effect = lower value 1.03 | locus YDR334W, strain swr1, stronger effect = lower value 1.03 | locus YDR335W, strain msn5, stronger effect = lower value 1.04 | locus YDR363W, strain ESC2, stronger effect = lower value 0.986 | locus YDR388W, stronger effect = lower value 1.01 | locus YDR392W, strain spt3, stronger effect = lower value 1.05 | locus YDR502C, strain sam2, stronger effect = lower value 1.02 | locus YEL003W, strain gim4, stronger effect = lower value 1.02 | locus YEL037C, strain rad23, stronger effect = lower value 1.02 | locus YEL061C, strain CIN8 (second series), stronger effect = lower value 1.03 | locus YEL061C, strain CIN8, stronger effect = lower value 1 | locus YER002W, strain NOP16, stronger effect = lower value 0.981 | locus YER015W, strain faa2, stronger effect = lower value 1.03 | locus YER016W, strain bim1, stronger effect = lower value 1.04 | locus YER110C, stronger effect = lower value 1.03 | locus YER111C, strain swi4, stronger effect = lower value 1.01 | locus YER155C, strain BEM2 (second series), stronger effect = lower value 1.02 | locus YER155C, strain BEM2, stronger effect = lower value 0.998 | locus YER167W, strain BCK2, stronger effect = lower value 1.05 | locus YFR010W, strain ubp6, stronger effect = lower value 1.01 | locus YGL078C, strain dbp3, stronger effect = lower value 1.02 | locus YGL086W, strain mad1, stronger effect = lower value 1.03 | locus YGL167C, strain pmr1, stronger effect = lower value 1.04 | locus YGL173C, strain kem1, stronger effect = lower value 1.03 | locus YGL227W, strain vid30, stronger effect = lower value 1.02 | locus YGL240W, strain doc1, stronger effect = lower value 1.01 | locus YGL248W, strain PDE1, stronger effect = lower value 1.01 | locus YGL253W, strain hxk2, stronger effect = lower value 1.04 | locus YGR078C, strain PAC10, stronger effect = lower value 1.02 and 0.978 | locus YGR135W, strain pre9, stronger effect = lower value 1.03 | locus YGR229C, strain SMI1, stronger effect = lower value 1.01 | locus YGR252W, strain gcn5, stronger effect = lower value 1.04 | locus YHR013C, strain ard1, stronger effect = lower value 1.06 | locus YHR027C, strain rpn1, stronger effect = lower value 1.04 | locus YHR030C, strain SLT2, stronger effect = lower value 1 and 1.03 | locus YHR079C, strain IRE1 (second series), stronger effect = lower value 1.01 | locus YHR079C, strain IRE1, stronger effect = lower value 1.03 | locus YHR094C, strain hxt1, stronger effect = lower value 1.01 | locus YHR129C, strain ARP1, stronger effect = lower value 1 | locus YHR142W, strain chs7, stronger effect = lower value 1.05 | locus YHR200W, strain rpn10, stronger effect = lower value 1.03 | locus YIL066C, strain RNR3, stronger effect = lower value 1.02 | locus YIL073C, strain SPO22, stronger effect = lower value 1.11 | locus YIL125W, strain kgd1, stronger effect = lower value 1 | locus YIR030C, strain dcg1, stronger effect = lower value 1.01 | locus YJL092W, strain hpr5, stronger effect = lower value 1.02 | locus YJL095W, strain BCK1 (second series), stronger effect = lower value 1.02 | locus YJL095W, strain BCK1, stronger effect = lower value 1.02 and 1.04 | locus YJL115W, strain asf1, stronger effect = lower value 1.03 | locus YJL129C, strain trk1, stronger effect = lower value 1.05 | locus YJL134W, strain LCB3, stronger effect = lower value 1 | locus YJL154C, strain vps35, stronger effect = lower value 1.01 | locus YJL164C, strain tpk1, stronger effect = lower value 1.02 | locus YJL166W, strain qcr8, stronger effect = lower value 1.01 | locus YJL168C, strain set2, stronger effect = lower value 1.02 | locus YJL187C, strain SWE1 (second series), stronger effect = lower value 1.01 | locus YJL187C, strain SWE1, stronger effect = lower value 1.01 | locus YJR043C, strain POL32, stronger effect = lower value 1.01 | locus YJR066W, strain TOR1, stronger effect = lower value 0.98

Source: PubChem BioAssay AID1159580 (chemical genetic matrix, 2015)
